The values that follow come from the supplement of paper PMC8007513.

SMILES strings stand for the structures. Structures can show the parent of a compound that is named as a salt. ± gives the standard error. About 130 (10%) of roughly 1,300 compounds showed an effect of 50% or more. What follows is part of a selection rich in strong results, with near analogues and random picks from the rest.

This test concerns Trichoderma virens ATCC 9645. The test is described as follows: growth yield (OD600) with compound + IPBC relative to untreated control; higher = less growth inhibition. The following applies: compound concentration: 100 uM, IPBC concentration: 200 ng/ml. An outline of the steps:
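Plates were read for OD600 at 40 h and 72 h after Trichoderma virens ATCC 9645 spores (15,000 spores ml^−1 in potato dextrose broth) were grown at 30 °C with library compounds at 100 μM final, with or without a biocide at 200 ng ml^−1. Growth is stated relative to the control with neither agent, as the mean of duplicate screens.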

Take `O=[N+]([O-])O[C@@H]1CO[C@H]2[C@@H]1OC[C@@H]2O` [Isosorbide mononitrate] + CCCCNC(=O)OCC#CI [3-iodo-2-propynyl butylcarbamate (IPBC)]: the growth yield (40 h) worked out at 88.2 ± 4% and the growth yield (72 h) amounted to 91.3 ± 4.1%.
`CCN(C(C)=O)c1cccc(-c2ccnc3c(C#N)cnn23)c1` [Zaleplon] + CCCCNC(=O)OCC#CI [3-iodo-2-propynyl butylcarbamate (IPBC)]: the growth yield runs as follows: (40 h) 81.009 ± 1e-14%; (72 h) 88.94 ± 0.42%.
For `Cc1c(NC(C)C)c(=O)n(-c2ccccc2)n1C` [Isopyrin hydrochloride] + CCCCNC(=O)OCC#CI [3-iodo-2-propynyl butylcarbamate (IPBC)] the same measures were 87 ± 2.5% and 91.24 ± 0.63%.
In the same order, the values of `CC1(C)S[C@@H]2[C@H](NC(=O)Cc3ccccc3)C(=O)N2[C@H]1C(=O)O` [Benzylpenicillin sodium] + CCCCNC(=O)OCC#CI [3-iodo-2-propynyl butylcarbamate (IPBC)] are 82.1 ± 6.2% and 97.1 ± 6.1%.
In the same order, the values of `CC1(C)S[C@@H]2[C@H](NC(=O)Cc3ccccc3)C(=O)N2[C@H]1C(=O)O` [Benzathine benzylpenicillin] + CCCCNC(=O)OCC#CI [3-iodo-2-propynyl butylcarbamate (IPBC)] are 102 ± 12% and 98 ± 9.9%.
Consider `CCCCc1ncc(/C=C(\Cc2cccs2)C(=O)O)n1Cc1ccc(C(=O)O)cc1` [Eprosartan mesylate] + CCCCNC(=O)OCC#CI [3-iodo-2-propynyl butylcarbamate (IPBC)], for which the growth yield (40 h) stood at 112 ± 9.7% and the growth yield (72 h) amounted to 109 ± 4.1%.
With `COC(=O)C1=C(C)NC(C)=C(C(=O)OCC(C)C)C1c1ccccc1[N+](=O)[O-]` (configuration not stated) [Nisoldipine] + CCCCNC(=O)OCC#CI [3-iodo-2-propynyl butylcarbamate (IPBC)], the growth yield (40 h) is 41.3 ± 8.3% and the growth yield (72 h) was 34.71 ± 0.1%.
In the same order, the values of `COCCOC(=O)C1=C(C)NC(C)=C(C(=O)OC(C)C)C1c1cccc([N+](=O)[O-])c1` (configuration not stated) [Nimodipine] + CCCCNC(=O)OCC#CI [3-iodo-2-propynyl butylcarbamate (IPBC)] are 79.7 ± 7.9% and 87.3 ± 1.3%.
For `CCOC(=O)C1=C(C)NC(C)=C(C(=O)OC)C1c1cccc(Cl)c1Cl` (configuration not stated) [Felodipine] + CCCCNC(=O)OCC#CI [3-iodo-2-propynyl butylcarbamate (IPBC)], the growth yield runs as follows: (40 h) 77.5 ± 8.3%; (72 h) 92.9 ± 1.9%.
Consider `COC(=O)C1=C(C)NC(C)=C(C(=O)OC)C1c1ccccc1[N+](=O)[O-]` [Nifedipine] + CCCCNC(=O)OCC#CI [3-iodo-2-propynyl butylcarbamate (IPBC)], for which the growth yield turned out to be 42.41 ± 0.16% (40 h) and 55.48 ± 0.52% (72 h).
For `COC(=O)C1=C(C)NC(C)=C(C(=O)OCCN(C)Cc2ccccc2)C1c1cccc([N+](=O)[O-])c1` (configuration not stated) [Nicardipine hydrochloride] + CCCCNC(=O)OCC#CI [3-iodo-2-propynyl butylcarbamate (IPBC)], the growth yield (40 h) is 73.1 ± 1.6% and the growth yield (72 h) stood at 94.7 ± 2.2%.
On to `CCOC(=O)C1=C(C)NC(C)=C(C(=O)OC)C1c1cccc([N+](=O)[O-])c1` (configuration not stated) [Nitrendipine] + CCCCNC(=O)OCC#CI [3-iodo-2-propynyl butylcarbamate (IPBC)], for which the growth yield (40 h) was 79.58 ± 0.48% and the growth yield (72 h) worked out at 85.7 ± 1.1%.
`CCCCc1nc(Cl)c(CO)n1Cc1ccc(-c2ccccc2-c2nnn[nH]2)cc1` [Losartan] + CCCCNC(=O)OCC#CI [3-iodo-2-propynyl butylcarbamate (IPBC)]: the growth yield runs as follows: (40 h) 98.3 ± 6.2%; (72 h) 96.7 ± 5.7%.
Turning to `CC[C@@H](CO)NC(=O)[C@@H]1C=C2c3cccc4[nH]cc(c34)C[C@H]2N(C)C1` [Methylergometrine maleate] + CCCCNC(=O)OCC#CI [3-iodo-2-propynyl butylcarbamate (IPBC)], the growth yield runs as follows: (40 h) 79.7 ± 4.8%; (72 h) 88 ± 2%.
In the same order, the values of `NS(=O)(=O)c1cc2c(cc1Cl)NC(CC1CCCC1)NS2(=O)=O` (configuration not stated) [Cyclopenthiazide] + CCCCNC(=O)OCC#CI [3-iodo-2-propynyl butylcarbamate (IPBC)] are 88.8 ± 1.4% and 98.48 ± 0.32%.
With `NCc1ccccc1CC(=O)N[C@@H]1C(=O)N2C(C(=O)O)=C(CSc3nnnn3CC(=O)O)CS[C@H]12` [Ceforanide] + CCCCNC(=O)OCC#CI [3-iodo-2-propynyl butylcarbamate (IPBC)], the growth yield is 92.3 ± 5.6% (40 h) and 97.1 ± 2.1% (72 h).
For `CCC1(c2ccc(N)cc2)CCC(=O)NC1=O` (configuration not stated) [Glutethimide, para-amino] + CCCCNC(=O)OCC#CI [3-iodo-2-propynyl butylcarbamate (IPBC)] the same measures were 111 ± 4.1% and 112 ± 4.5%.
Take `CC(NC(C)(C)C)C(=O)c1cccc(Cl)c1` (configuration not stated) [Bupropion hydrochloride] + CCCCNC(=O)OCC#CI [3-iodo-2-propynyl butylcarbamate (IPBC)]: the growth yield is, setting by setting: (40 h) 92.1 ± 5.4%; (72 h) 98.5 ± 3%.
`COc1cccc(N(C)C(=S)Oc2ccc3c(c2)CCCC3)n1` [Liranaftate] + CCCCNC(=O)OCC#CI [3-iodo-2-propynyl butylcarbamate (IPBC)]: the growth yield (40 h) is 0% and the growth yield (72 h) is 0%.
With `NCC(O)c1ccc(O)cc1` (racemic) [(+,-)-Octopamine hydrochloride] + CCCCNC(=O)OCC#CI [3-iodo-2-propynyl butylcarbamate (IPBC)], the growth yield reads like this: (40 h) 97.4 ± 12%; (72 h) 95 ± 4.6%.
For the molecule `CC(=O)N(CC(O)CO)c1c(I)c(C(=O)NCC(O)CO)c(I)c(C(=O)NCC(O)CO)c1I` (configuration not stated) [Iohexol] + CCCCNC(=O)OCC#CI [3-iodo-2-propynyl butylcarbamate (IPBC)], the growth yield by setting is: (40 h) 91.2 ± 8.3%; (72 h) 93.7 ± 5.6%.
For `Clc1ccc(CSC(Cn2ccnc2)c2ccc(Cl)cc2Cl)cc1` (configuration not stated) [Sulconazole nitrate] + CCCCNC(=O)OCC#CI [3-iodo-2-propynyl butylcarbamate (IPBC)] the same measures were 3.02 ± 0.16% and 2.41 ± 0.1%.
Regarding `Clc1ccc(C(Cn2ccnc2)OCc2c(Cl)cccc2Cl)c(Cl)c1` (configuration not stated) [Isoconazole] + CCCCNC(=O)OCC#CI [3-iodo-2-propynyl butylcarbamate (IPBC)], the growth yield reads like this: (40 h) 4.13 ± 0.64%; (72 h) 2.83 ± 0.32%.
On to `Clc1ccc(C(Cn2ccnc2)OCc2ccsc2Cl)c(Cl)c1` (configuration not stated) [Tioconazole] + CCCCNC(=O)OCC#CI [3-iodo-2-propynyl butylcarbamate (IPBC)], for which the growth yield (40 h) came out at 3.65 ± 0.16% and the growth yield (72 h) came out at 2.52%.
In the case of `O=C(O)/C=C/c1ccc(Cn2ccnc2)cc1` [Ozagrel hydrochloride] + CCCCNC(=O)OCC#CI [3-iodo-2-propynyl butylcarbamate (IPBC)], the growth yield was found to be 105 ± 12% (40 h) and 103 ± 8.7% (72 h).
For `Clc1ccc(COC(Cn2ccnc2)c2ccc(Cl)cc2Cl)cc1` (configuration not stated) [Econazole nitrate] + CCCCNC(=O)OCC#CI [3-iodo-2-propynyl butylcarbamate (IPBC)] the same measures were 3.18 ± 0.32% and 2.73 ± 0.42%.
